Shown are actives, neighbours in structure and some others; about 0.51% of the full set was active somewhere.
FMDV antiviral: shows antiviral activity against foot and mouth disease virus | FMDV antiviral cell assay, firefly luciferase signal | Potency, µM (doses to about 57.5 µM), without a hit: at the highest dose activity change, negative = inhibition, hits mostly inhibitors | 0.23% of 120,000 active | AID 1745856; further: nearly all actives have a fitted effect of over 60% in size
FMDV RLuc: shows antiviral activity in FMDV Renilla assay. FMDV replicon cells, Renilla luciferase signal. Potency, µM (highest dose often 57.5 µM), inactives show at the top dose activity change, negative = inhibition, actives largely listed as inhibitors. 0.32% of 120,000 active; further: nearly all actives have a fitted effect of over 55% in size
* hit, by the source's call; ? = inconclusive; [ ] = remark or other dose. The call rests on the fitted dose curve. On the % scale 0 is the no-effect control and ±100 the full control effect; potency means the concentration at half of the fitted maximal effect.

SMILES | FMDV antiviral | FMDV RLuc
CC(=O)c1[nH]c(C)c(C(=O)NCc2ccc(Cl)cc2)c1C | 11.2µM* | ?
Cc1ccc(NC(=O)Cn2c(=O)oc3cc(S(=O)(=O)N4CCCCC4)ccc32)c(C)c1 | ? | 8.91µM*
CCCN(CCC)S(=O)(=O)NCc1ccnc(N2CCN(c3ccc(F)cc3)CC2)c1 | -29.2% | -13.1%
Cc1cccc(Oc2ccc(NC(=O)c3ccc4c(c3)NC(=O)CS4)cc2)c1 | ? | 22.4µM*
CCc1ccc(-c2nc(COC(=O)c3c(C)nsc3N)cs2)cc1 | ? | 1.41µM*
CCc1ccc(-c2nc(C)c(C(C)=O)s2)cc1 | 128.9% | 14.3%
COc1cc(C(=O)Nc2ccccc2-c2nc(-c3ccccc3)no2)cc(OC)c1OC | 2.8% | -3.1%
CCOC(=O)Cn1nc(C)c(NC(=O)COc2ccccc2)c1C | 17.1% | 10.9%
O=S(=O)(c1ccc2nc(N3CCN(c4ccc(F)cc4)CC3)ccc2c1)N1CCOCC1 | -1.8% | -5.6%
O=C(Nc1ccccn1)c1ccc(C2SCCCS2)cc1 | 12.6µM* | 22.5%
Cn1c(=O)c2c(ncn2CC(=O)Nc2nc(-c3cccc4ccccc34)cs2)n(C)c1=O | 130.3% | -7.4%
CC(C)=CCOc1c2occc2cc2ccc(=O)oc12 | 9.3% | 34.1%
CCOc1ccc(-c2nnc(SCC(=O)Oc3ccccc3)o2)cc1 | 3.55µM* | -3.5%
O=C(O)CNC(=O)/C=C/c1cccc(C(F)(F)F)c1 | 17.3% | 10.2%
CCS(=O)(=O)N1CCc2cc(C(=O)Nc3ccc(C)c(Cl)c3)ccc21 | 95.9% | 22.2%
CC(c1ccccc1)N(C)C(=O)CSc1nc2ccccc2o1 (stereo unspecified) | 68.9% | 46.7%
CCOC(=O)Cn1nc(C)c(NC(=O)COc2ccc(Cl)cc2C)c1C | ? | 10µM*
COC(=O)Cc1c(C)c2ccc(OCC(=O)C(C)(C)C)c(C)c2oc1=O | ? | 28.2µM*
COC(=O)c1ccc(NC(=O)CCc2c(C)nc3c(c2C)c(=O)n(C)c(=O)n3C)cc1 | -29.8% | -19.2%
O=C(c1n[nH]c(=O)c2ccccc12)N1CCN(CC(F)(F)F)CC1 | 37.8% | 17.3%
CCCCN(C)C(=O)C1CCCN(c2ncnc3onc(C)c23)C1 (stereo unspecified) | ? | 2µM*
COc1ccc(NC(=O)Cn2c(=O)oc3cc(S(=O)(=O)N4CCC(C)CC4)ccc32)c(OC)c1 | ? | 10µM*
CC(C)(C)c1cc(C(C)(C)C)c2oc(=O)c(-c3nc4ccccc4[nH]3)cc2c1 | -17.7% | -11.3%
CC[N+](C)(CC)CC(C[N+](C)(CC)CC)OCc1ccccc1 | 0.1% | 8.0%
O=C(Nc1ccc(Cl)cc1)Nc1ccc(Cl)c(C(F)(F)F)c1 | ? | 7.08µM*
SMILES | FMDV antiviral | FMDV RLuc
CC(C)(C)c1ccc(C2CC(=O)c3cnc(N)nc3C2)cc1 (stereo unspecified) | 93.9% | 13.0%
O=C(Nc1ccc(Cl)c(C(F)(F)F)c1)c1ccc(Cl)cc1Cl | 22.2% | ?
COc1cc(-c2nnc3n2C(C)(C)Cc2ccccc2-3)cc(OC)c1OC | 8.7% | 25.9%
CCOC(=O)N1CCc2c(sc(NCc3ccc(OCC)cc3)c2C(=O)Nc2ccc(OC)cc2OC)C1 | 25.1µM* | 23.8%
CCS(=O)(=O)c1ncc(Cl)c(C(=O)Nc2c(C(=O)Nc3cccc(C)c3)oc3ccccc23)n1 | 41.8% | 10.1%
O=c1[nH]c(=O)n(-c2cccc(Cl)c2)c2c1CN(Cc1ccco1)CN2 | -5.3% | -6.1%
Fc1ccc(-c2cc(C(F)(F)F)nc(NCc3ccccc3)n2)cc1 | -8.9% | -5.4%
COc1ccc(CNC(=O)c2nc(S(=O)(=O)Cc3ccccc3)ncc2Cl)cc1 | 22.4µM* | 1.8%
CCc1ccc(-c2cc(C)no2)cc1S(=O)(=O)Nc1ccc(Cl)cn1 | -14.1% | 136.4%
Cc1nc2nncn2c(NCc2ccc(Cl)cc2)c1C | ? | 1.41µM*
O=C(c1cc(-c2ccc3c(c2)OCO3)nc2ccccc12)N1CCN(Cc2ccc3c(c2)OCO3)CC1 | 117.8% | 7.1%
COc1ccc(C)cc1NC(=O)Cn1c(=O)oc2cc(S(=O)(=O)N3CCCCCC3)ccc21 | -22.0% | 3.3%
CC(=O)c1cn(CCOc2ccccc2F)c2ccccc12 | ? | 8.91µM*
Cc1cc(C(O)(C(F)(F)F)C(F)(F)F)cc(C)c1OC(=O)c1ccccc1F | 44.0% | -30.0%
CCN(CC)C(=O)c1ccc2oc(CN3CCN(C(=O)Nc4ccc(F)cc4F)CC3)nc2c1 | 0.0% | 17.3%
CC(=O)c1c(C)[nH]c(C(=O)C(C)OC(=O)c2ccc(F)cc2)c1C (stereo unspecified) | -24.1% | -6.3%[1.06 µM]
Cc1cccc(-n2nnnc2C2(N3CCCCC3)CCCCC2)c1 | 8.5% | 0.0%
Clc1ccc(CSc2nc(NCCc3ccccc3)c3ccccc3n2)cc1 | -13.8% | -9.1%
COc1ccc(Cn2c(CCC(=O)Nc3ccc(C)cc3C)nc3cccnc32)cc1 | -10.7% | -2.9%
COc1cc(C(=O)NCc2coc(-c3cccs3)n2)ccc1OC(F)F | -10.2% | -3.3%
COc1ccccc1CNC(=O)Cn1c(=O)ccc2cc(S(=O)(=O)N3CCC(C)CC3)ccc21 | 9.9% | 55.7%
Cc1cccc(N2CCN(C(=O)CCCCn3c(=O)[nH]c4ccsc4c3=O)CC2)c1C | 14.1µM* | -27.9%

Assay outcomes: PubChem BioAssay, National Center for Advancing Translational Sciences (NCATS)
